Assay results from the supplement of paper PMC8253809.

Each molecule was assayed on SUDIPGVI (diffuse intrinsic pontine glioma line) (assay: growth inhibition (% activity, log2 RLU normalised to DMSO / staurosporine); higher = more growth inhibition). Details: 33 µM.
Method in brief: (§1)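 Approved drugs were tested in triplicate at a single final concentration of about 33 μM for 7 days at 37 °C, 5% CO2, on pHGG cell lines and H9-derived neural stem cells. Readout was CellTiter-Glo luminescence, log2-transformed and scaled per plate to % activity between solvent and positive control wells. The median over replicates gives the growth-inhibition value.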

Row | Compound | growth inhibition [%]
1 | CC=CC1=C(C(=O)O)N2C(=O)[C@@H](NC(=O)[C@H](N)c3ccc(O)cc3)[C@H]2SC1 | 0.277
2 | O=C1[C@@H]2[C@H]3CC[C@H](C3)[C@@H]2C(=O)N1C[C@@H]1CCCC[C@H]1CN1CCN(c2nsc3ccccc23)CC1 | 0.346
3 | CC(=O)S[C@@H]1CC2=CC(=O)CC[C@]2(C)[C@H]2CC[C@@]3(C)[C@@H](CC[C@@]34CCC(=O)O4)[C@H]12 | 2.19
4 | NCCC(O)(P(=O)(O)O)P(=O)(O)O | 2.52
5 | CCN(CC)C(=O)C1(c2ccccc2)CC1CN (stereo not drawn) | 2.57
6 | NC12CC3CC(CC(C3)C1)C2 | 0.782
7 | COc1ccc2cc(CCC(C)=O)ccc2c1 | -8.13
8 | Nc1ccc(/N=N/c2ccccc2)c(N)n1 | -4.45
9 | CN(C)C/C=C/C(=O)Nc1cc2c(Nc3ccc(F)c(Cl)c3)ncnc2cc1O[C@H]1CCOC1 | -0.744
10 | CC(C)OC(=O)C(C)(C)Oc1ccc(C(=O)c2ccc(Cl)cc2)cc1 | 2.08
11 | CCOc1ccccc1OC(c1ccccc1)C1CNCCO1 (stereo not drawn) | -0.0566
12 | Cn1c(=O)c2c(ncn2CC(O)CO)n(C)c1=O (stereo not drawn) | 3.1
13 | CCCCCN(C)CCC(O)(P(=O)(O)O)P(=O)(O)O | -0.622
14 | COc1ccc(-n2nc(C(N)=O)c3c2C(=O)N(c2ccc(N4CCCCC4=O)cc2)CC3)cc1 | 1.14
15 | O=C(O)CCc1nc(-c2ccccc2)c(-c2ccccc2)o1 | 0.464
16 | N=C(N)NCCN1CCCCCCC1 | 5
17 | CCCc1nn(C)c2c(=O)[nH]c(-c3cc(S(=O)(=O)N4CCN(C)CC4)ccc3OCC)nc12 | 0.71
18 | Cc1cccc(Nc2ccncc2S(=O)(=O)NC(=O)NC(C)C)c1 | 1.11
19 | NC(=O)CC[C@H](N)C(=O)O | 1.4
20 | CO[C@H]1C(=O)[C@]2(C)[C@@H](OC)C[C@H]3OC[C@@]3(OC(C)=O)[C@H]2[C@H](OC(=O)c2ccccc2)[C@]2(O)C[C@H](OC(=O)[C@H](O)[C@@H](NC(=O)OC(C)(C)C)c3ccccc3)C(C)=C1C2(C)C | 3.28

Row | Compound | growth inhibition [%]
21 | CC(C(=O)O)c1ccc(C(=O)c2cccs2)cc1 (stereo not drawn) | 0.938
22 | CC(=O)OCC(=O)[C@@]1(O)[C@H](C)C[C@H]2[C@@H]3CCC4=CC(=O)C=C[C@]4(C)[C@@]3(F)[C@@H](O)C[C@@]21C | 3.94
23 | C[C@@H](c1ncncc1F)[C@](O)(Cn1cncn1)c1ccc(F)cc1F | -1.71
24 | COc1nc(C)nc(Cl)c1NC1=NCCN1 | -2.98
25 | C[C@H](Cc1cc2c(c(C(N)=O)c1)N(CCCO)CC2)NCCOc1ccccc1OCC(F)(F)F | 1.49
26 | CC(C)(Oc1ccc(Cl)cc1)C(=O)O | -0.459
27 | N[C@@H]1CCCCN(c2c(F)cc3c(=O)c(C(=O)O)cn(C4CC4)c3c2Cl)C1 | -2.21
28 | COc1cc(NS(=O)(=O)c2ccc(N)cc2)nc(OC)n1 | 2.95
29 | CCC(NC(C)C)C(O)c1ccc(O)c(O)c1 (stereo not drawn) | 5.58
30 | CCN(CC)C(=S)SSC(=S)N(CC)CC | 1.15
31 | Cc1nc(Nc2ncc(C(=O)Nc3c(C)cccc3Cl)s2)cc(N2CCN(CCO)CC2)n1 | 2.41
32 | COC(=O)C1=C(C)NC(C)=C(C(=O)OC2CCCN(Cc3ccccc3)C2)C1c1cccc([N+](=O)[O-])c1 (stereo not drawn) | -1.31
33 | N[C@@H](Cc1cc(I)c(Oc2ccc(O)c(I)c2)c(I)c1)C(=O)O | 10.1
34 | O=C([O-])[C@H](O)[C@@H](O)[C@H](O)[C@H](O)CO.[Na+] | 2.94
35 | CN(C/C=C/c1ccccc1)Cc1cccc2ccccc12 | 1.27
36 | [O-][n+]1cccc(CO)c1 | -0.214
37 | CNC(=C[N+](=O)[O-])NCCSCc1csc(CN(C)C)n1 | 0.207
38 | Cc1ccc(C)c(OCCCC(C)(C)C(=O)O)c1 | 0.864
39 | N#Cc1ccc(C(c2ccc(C#N)cc2)n2cncn2)cc1 | 1.28

These molecules were tested on SUDIPGXIII (diffuse intrinsic pontine glioma line) in the same assay as above. Details: 33 µM.
Method in brief: as §1

Row | Compound | growth inhibition [%]
40 | CC=CC1=C(C(=O)O)N2C(=O)[C@@H](NC(=O)[C@H](N)c3ccc(O)cc3)[C@H]2SC1 | -12.4
41 | O=C1[C@@H]2[C@H]3CC[C@H](C3)[C@@H]2C(=O)N1C[C@@H]1CCCC[C@H]1CN1CCN(c2nsc3ccccc23)CC1 | 2.16
42 | CC(=O)S[C@@H]1CC2=CC(=O)CC[C@]2(C)[C@H]2CC[C@@]3(C)[C@@H](CC[C@@]34CCC(=O)O4)[C@H]12 | 0.862
43 | NCCC(O)(P(=O)(O)O)P(=O)(O)O | 0.475
44 | CCN(CC)C(=O)C1(c2ccccc2)CC1CN (stereo not drawn) | 0.599
45 | NC12CC3CC(CC(C3)C1)C2 | -2.09
46 | COc1ccc2cc(CCC(C)=O)ccc2c1 | 3.04
47 | Nc1ccc(/N=N/c2ccccc2)c(N)n1 | 1.45
48 | CN(C)C/C=C/C(=O)Nc1cc2c(Nc3ccc(F)c(Cl)c3)ncnc2cc1O[C@H]1CCOC1 | 0.97
49 | CC(C)OC(=O)C(C)(C)Oc1ccc(C(=O)c2ccc(Cl)cc2)cc1 | 0.0771
50 | CCOc1ccccc1OC(c1ccccc1)C1CNCCO1 (stereo not drawn) | 0.138
51 | Cn1c(=O)c2c(ncn2CC(O)CO)n(C)c1=O (stereo not drawn) | -0.692
52 | CCCCCN(C)CCC(O)(P(=O)(O)O)P(=O)(O)O | 0.0777
53 | COc1ccc(-n2nc(C(N)=O)c3c2C(=O)N(c2ccc(N4CCCCC4=O)cc2)CC3)cc1 | 0.63
54 | O=C(O)CCc1nc(-c2ccccc2)c(-c2ccccc2)o1 | 1.19
55 | N=C(N)NCCN1CCCCCCC1 | -0.376
56 | CCCc1nn(C)c2c(=O)[nH]c(-c3cc(S(=O)(=O)N4CCN(C)CC4)ccc3OCC)nc12 | -0.097
57 | Cc1cccc(Nc2ccncc2S(=O)(=O)NC(=O)NC(C)C)c1 | 1.52
58 | NC(=O)CC[C@H](N)C(=O)O | -0.384
59 | CO[C@H]1C(=O)[C@]2(C)[C@@H](OC)C[C@H]3OC[C@@]3(OC(C)=O)[C@H]2[C@H](OC(=O)c2ccccc2)[C@]2(O)C[C@H](OC(=O)[C@H](O)[C@@H](NC(=O)OC(C)(C)C)c3ccccc3)C(C)=C1C2(C)C | 2.32

Row | Compound | growth inhibition [%]
60 | CC(C(=O)O)c1ccc(C(=O)c2cccs2)cc1 (stereo not drawn) | -0.105
61 | CC(=O)OCC(=O)[C@@]1(O)[C@H](C)C[C@H]2[C@@H]3CCC4=CC(=O)C=C[C@]4(C)[C@@]3(F)[C@@H](O)C[C@@]21C | 1.28
62 | C[C@@H](c1ncncc1F)[C@](O)(Cn1cncn1)c1ccc(F)cc1F | -0.404
63 | COc1nc(C)nc(Cl)c1NC1=NCCN1 | -0.769
64 | C[C@H](Cc1cc2c(c(C(N)=O)c1)N(CCCO)CC2)NCCOc1ccccc1OCC(F)(F)F | -1.83
65 | CC(C)(Oc1ccc(Cl)cc1)C(=O)O | -0.393
66 | N[C@@H]1CCCCN(c2c(F)cc3c(=O)c(C(=O)O)cn(C4CC4)c3c2Cl)C1 | -0.978
67 | COc1cc(NS(=O)(=O)c2ccc(N)cc2)nc(OC)n1 | -1.53
68 | CCC(NC(C)C)C(O)c1ccc(O)c(O)c1 (stereo not drawn) | 1.21
69 | CCN(CC)C(=S)SSC(=S)N(CC)CC | 0.0312
70 | Cc1nc(Nc2ncc(C(=O)Nc3c(C)cccc3Cl)s2)cc(N2CCN(CCO)CC2)n1 | 2.8
71 | COC(=O)C1=C(C)NC(C)=C(C(=O)OC2CCCN(Cc3ccccc3)C2)C1c1cccc([N+](=O)[O-])c1 (stereo not drawn) | 2.1
72 | N[C@@H](Cc1cc(I)c(Oc2ccc(O)c(I)c2)c(I)c1)C(=O)O | 0.729
73 | O=C([O-])[C@H](O)[C@@H](O)[C@H](O)[C@H](O)CO.[Na+] | -0.611
74 | CN(C/C=C/c1ccccc1)Cc1cccc2ccccc12 | 0.316
75 | [O-][n+]1cccc(CO)c1 | 2.91
76 | CNC(=C[N+](=O)[O-])NCCSCc1csc(CN(C)C)n1 | 0.421
77 | Cc1ccc(C)c(OCCCC(C)(C)C(=O)O)c1 | 0.0955
78 | N#Cc1ccc(C(c2ccc(C#N)cc2)n2cncn2)cc1 | 1.04
